Holding throughout (settings): mRNA level, 48 h; actives raise or lower the signal
Read-out in test [1]: Early growth response protein 1 (EGR1) transcription factor, EGR1 (gene 1958)
As to the kind of experiment: LTEA_HepaRG_EGR1: Life Technologies and Expression Analysis (LTEA) Assay for Early growth response protein 1 (EGR1) transcription factor using HepaRG (AID 2283490). The gist of the method: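 Differentiated human HepaRG cells in serum-free induction medium were exposed in duplicate for 48 h to eight concentrations (top 100 uM, half-log steps) in 0.5% DMSO. EGR1 mRNA was quantified by qRT-PCR, normalized to ACTB, GAPDH and POLR2A, and fitted bidirectionally versus DMSO.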

Read-out in test [2]: Ezrin (EZR), EZR (gene 7430)
Briefly: LTEA_HepaRG_EZR: Life Technologies and Expression Analysis (LTEA) Assay for Ezrin (EZR) using HepaRG (AID 2283491). The procedure, abridged:
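Read-out is EZR transcript level by qRT-PCR, normalized to three housekeeping genes and fitted bidirectionally against the DMSO control. Human HepaRG cells received test chemicals for 48 h at eight half-log concentrations up to 100 uM in 0.5% DMSO.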

Read-out in test [3]: Cytochrome P450 3A7 (Homo sapiens) (UniProt P24462)
Briefly: LTEA_HepaRG_CYP3A7: Life Technologies and Expression Analysis (LTEA) Assay for CYP3A7 using HepaRG (AID 2283492). The gist of the method:
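CYP3A7 transcript measured by qRT-PCR (ACTB, GAPDH, POLR2A normalization) after 48 h chemical exposure of HepaRG cells in duplicate. Eight half-log concentrations, maximum 100 uM, 0.5% DMSO vehicle; bidirectional curve fitting against DMSO baseline.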

Read-out in a further test: CYP3A5 (gene 1577)
Briefly: LTEA_HepaRG_CYP3A5: Life Technologies and Expression Analysis (LTEA) Assay for CYP3A5 using HepaRG (AID 2283493). The gist of the method: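 Differentiated HepaRG cells in serum-free induction medium were dosed 48 h with test chemicals (8-point half-log series, top 100 uM, 0.5% DMSO, duplicate). CYP3A5 mRNA measured by qRT-PCR, normalized to ACTB, GAPDH, POLR2A; bidirectional fit versus DMSO.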

Read-out in test [4]: Fatty Acid-Binding Protein 1 (FABP1), FABP1 (gene 2168)
As to the kind of experiment: LTEA_HepaRG_FABP1: Life Technologies and Expression Analysis (LTEA) Assay for Fatty Acid-Binding Protein 1 (FABP1) using HepaRG (AID 2283494). The gist of the method: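 Differentiated human HepaRG cells were exposed in duplicate for 48 h in serum-free induction medium to 8-point half-log concentration series topping at 100 uM in 0.5% DMSO. FABP1 mRNA measured by TaqMan qRT-PCR, normalized to ACTB/GAPDH/POLR2A; bidirectional fit versus DMSO.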

Read-out in test [5]: Cytochrome P450 4A22 (Homo sapiens) (UniProt Q5TCH4)
As to the kind of experiment: LTEA_HepaRG_CYP4A22: Life Technologies and Expression Analysis (LTEA) Assay for Cytochrome P450 4A22 (CYP4A22) using HepaRG (AID 2283495). The procedure, abridged: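 Gene expression measured by qRT-PCR against three housekeeping genes (ACTB, GAPDH, POLR2A), with gain or loss fitted relative to 0.5% DMSO vehicle. HepaRG cultures received 48 h chemical treatment, top concentration 100 uM, half-log steps, duplicate wells.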

Read-out in test [6]: Cytochrome P450 7A1 (Homo sapiens) (UniProt P22680)
As to the kind of experiment: LTEA_HepaRG_CYP7A1: Life Technologies and Expression Analysis (LTEA) Assay for Cytochrome P450 7A1 (CYP7A1) using HepaRG (AID 2283496). The gist of the method:
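Gene expression endpoint in human HepaRG liver cells treated for 48 h with test chemicals (up to 100 uM, 0.5% DMSO). Values come from bidirectional concentration-response fitting versus DMSO.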

Read-out in test [7]: Glutathione S-Transferase (GSTA2), GSTA2 (gene 2939)
Briefly: LTEA_HepaRG_GSTA2: Life Technologies and Expression Analysis (LTEA) Assay for Glutathione S-Transferase (GSTA2) using HepaRG (AID 2283497). The procedure, abridged: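 Human HepaRG cells, plated 48 h, then exposed in serum-free induction medium for 48 h to eight half-log concentrations up to 100 uM in 0.5% DMSO, duplicate. GSTA2 mRNA by qRT-PCR, normalized to ACTB/GAPDH/POLR2A; bidirectional fit versus DMSO.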

Read-out in test [8]: Glutamate-cysteine ligase catalytic (GCLC), GCLC (gene 2729)
As to the kind of experiment: LTEA_HepaRG_GCLC: Life Technologies and Expression Analysis (LTEA) Assay for Glutamate-cysteine ligase catalytic (GCLC) using HepaRG (AID 2283498). The gist of the method: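 Differentiated human HepaRG cells, plated 48 h then switched to serum-free induction medium, were exposed in duplicate for 48 h to 8 half-log concentrations topping at 100 uM in 0.5% DMSO. GCLC mRNA was quantified by qRT-PCR against ACTB, GAPDH and POLR2A.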

Read-out in test [9]: growth arrest and DNA damage 45 (GADD45G), GADD45G (gene 10912)
As to the kind of experiment: LTEA_HepaRG_GADD45G: Life Technologies and Expression Analysis (LTEA) Assay for growth arrest and DNA damage 45 (GADD45G) using HepaRG (AID 2283499). The procedure, abridged: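 GADD45G transcript level by qRT-PCR (housekeeping-normalized: ACTB, GAPDH, POLR2A) after 48 h chemical treatment of a single HepaRG lot in serum-free induction medium; eight-point half-log series up to 100 uM in 0.5% DMSO, duplicates, up- or down-regulation scored.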

A word on the AC50: it is the midpoint of the concentration-response curve, whichever way the signal moves.

Structures are written as SMILES. Calls of active or inactive are those of the source. The calls were made as follows: active = hit-call score of the fitted dose curve at least 0.9, where 1 is the maximum; inactive = score below 0.9.

Cytochrome P450 3A7 (Homo sapiens), sequence (P24462 whole entry, looked up): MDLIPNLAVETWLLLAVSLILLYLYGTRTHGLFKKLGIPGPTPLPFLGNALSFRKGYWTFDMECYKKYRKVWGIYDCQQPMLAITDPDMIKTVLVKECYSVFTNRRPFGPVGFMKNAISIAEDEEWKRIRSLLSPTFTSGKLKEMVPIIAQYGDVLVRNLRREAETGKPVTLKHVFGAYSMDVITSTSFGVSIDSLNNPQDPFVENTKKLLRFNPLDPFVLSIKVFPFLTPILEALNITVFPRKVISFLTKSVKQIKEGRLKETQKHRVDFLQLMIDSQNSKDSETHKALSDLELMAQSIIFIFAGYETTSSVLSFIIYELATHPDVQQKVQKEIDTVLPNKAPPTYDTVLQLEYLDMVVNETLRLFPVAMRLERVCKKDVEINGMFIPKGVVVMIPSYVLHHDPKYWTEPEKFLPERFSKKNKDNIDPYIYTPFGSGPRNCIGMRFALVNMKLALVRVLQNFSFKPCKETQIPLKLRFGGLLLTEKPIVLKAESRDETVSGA

In the case of `CCSC(=O)N1CCCCCC1`, the molecule was classed as inactive (in test [1]; in [2]; in [3]; in the test with CYP3A5 (gene 1577); in [4]; in test [5]). In addition, the molecule was classed as inactive in test [6], in test [7], in test [8] and in [9].

Regarding `CCOC(=O)C(C)OC(=O)c1cc(Oc2ccc(C(F)(F)F)cc2Cl)ccc1[N+](=O)[O-]` (configuration not stated), the half-maximal activity concentration (AC50) in [1] is 18.7 µM (active); in [3] it was 5.9 µM (active); in the test with CYP3A5 (gene 1577) it was 27.5 µM (active); in test [4], 14.5 µM (active); in [5] it was 0.414 µM (active); in [6] it was 50 µM (active). For the same molecule, the results for the AC50 in test [7] and in [9] were 84.3 µM (active) and 3.82 µM (active), respectively. Moreover, the result in [2] and in test [8] was inactive.

Take `CC(C)C1(C)N=C(c2ncccc2C(=O)O)NC1=O` (configuration not stated): the call (in test [1]; in test [2]; in test [3]; with CYP3A5 (gene 1577); in test [4]; in test [5]) was inactive. Also, the result in test [6], in test [7], in test [8] and in test [9] was inactive.

With `Cn1c(-c2ccccc2)cc(-c2ccccc2)[n+]1C`, the result in test [1] and in test [2] was inactive. Moreover, the AC50 in test [3] is 44.1 µM (active); with CYP3A5 (gene 1577) it was 79 µM (active); in test [4], 21.9 µM (active); in test [5], 24 µM (active); in [6], 57.2 µM (active); in test [7], 65.9 µM (active). Moreover, the AC50 in test [8] is 82.3 µM (active); in [9], 50 µM (active).

In the case of `CCOc1cc(C(C)(C)C)ccc1C1COC(c2c(F)cccc2F)=N1` (configuration not stated), the call (in test [1]; in test [2]; in test [3]; in the test with CYP3A5 (gene 1577); in test [7]; in [8]) was inactive. Further, the result in [9] was inactive. The AC50 in test [4] is 6.69 µM (active); in [5], 33 µM (active); in test [6] it was 26.9 µM (active).

For the molecule `CCC(C)n1c(=O)[nH]c(C)c(Br)c1=O` (configuration not stated), the molecule was classed as inactive in test [1], in test [2], in test [3] and in test [8]. The AC50 with CYP3A5 (gene 1577) was 20.4 µM (active); in test [4] it was 24.6 µM (active); in test [5] it was 7.06 µM (active); in test [6] it was 23.7 µM (active); in [7] it was 50 µM (active); in test [9], 30.4 µM (active).

Regarding `CC1(C)CCC(=Cc2ccc(Cl)cc2)C1(O)Cn1cncn1` (configuration not stated), the outcome (in test [1]; in [2]; with CYP3A5 (gene 1577); in test [7]; in [8]; in test [9]) was inactive. Further, the concentration at half-maximal activity (AC50) in [4] is 4.41 µM (active); in test [5], 14.6 µM (active); in test [6], 4.96 µM (active).

For `COc1ccc(-c2ccccc2)cc1NNC(=O)OC(C)C`, the call (in [1]; in test [2]; in test [3]; with CYP3A5 (gene 1577); in [4]; in test [5]) was inactive. In addition, the molecule was classed as inactive in test [6], in test [7], in [8] and in test [9].

In the case of `CCCCC(O)(Cn1cncn1)c1ccc(Cl)cc1Cl` (configuration not stated), the AC50 was 69.2 µM (active) in test [1]; 89.4 µM (active) in test [3]; 79.6 µM (active) in test [4]; 67.8 µM (active) in test [5]; 89 µM (active) in test [6]; 73.2 µM (active) in [7]. The AC50 in test [9] is 15.8 µM (active). In addition, the molecule was classed as inactive (in test [2]; with CYP3A5 (gene 1577); in [8]).

Regarding `CC(C)(C)C(=O)C(Oc1ccc(Cl)cc1)n1cncn1` (configuration not stated), the outcome (in test [1]; in test [2]; in the test with CYP3A5 (gene 1577); in test [6]; in [8]; in [9]) was inactive. Moreover, the AC50 in test [3] is 12.1 µM (active); in [4] it was 50 µM (active); in [5], 30.1 µM (active).

In the case of `CCNC(=O)NC(=O)C(C#N)=NOC`, the molecule was classed as inactive (in [1]; in test [2]; in test [3]; with CYP3A5 (gene 1577); in test [4]; in [7]). The AC50 in test [8] is 9.92 µM (active).

Consider `CC(C)Nc1nc(Cl)nc(NC(C)C)n1`, for which the outcome (in [1]; in test [2]; with CYP3A5 (gene 1577); in [5]; in test [7]; in [8]) was inactive. For the same molecule, the molecule was classed as inactive in test [9]. In addition, the AC50 was 2.51 µM (active) in test [3], 19.2 µM (active) in test [4] and 50 µM (active) in [6].

Regarding `O=P(O)(O)CCCl`, the outcome (in test [1]; in test [2]; in test [3]; with CYP3A5 (gene 1577); in test [4]; in [5]) was inactive. Besides, the outcome in [6], in test [7], in test [8] and in test [9] was inactive.

As to `CC(C)N1C(=O)c2ccccc2NS1(=O)=O`, the molecule was called inactive (in [1]; in test [2]; in [3]; with CYP3A5 (gene 1577); in [4]; in [5]). Besides, the call in test [6], in test [7], in [8] and in test [9] was inactive.

For `COC(=O)NC(=S)Nc1ccccc1NC(=S)NC(=O)OC`, the outcome (in test [1]; in test [2]; in the test with CYP3A5 (gene 1577); in [4]; in test [5]; in test [6]) was inactive. Moreover, the outcome in [7], in test [8] and in test [9] was inactive. In addition, in [3], the AC50 was 4.46 µM (active).

Consider `CCOc1nc(C(Cl)(Cl)Cl)ns1`, for which the figures for the AC50 in test [1], in [3] and in [8] were 1.12 µM (active), 2.43 µM (active) and 0.939 µM (active), respectively. Besides, the molecule was called inactive (in test [2]; in the test with CYP3A5 (gene 1577); in [4]; in [7]).

As for `COc1cc(Cl)c(OC)cc1Cl`, the molecule was classed as inactive (in test [1]; in [2]; with CYP3A5 (gene 1577); in test [4]; in test [5]; in test [6]). Besides, the outcome in test [7], in test [8] and in [9] was inactive. Also, the AC50 in test [3] is 8.31 µM (active).

For the origin of these results see PubChem BioAssay (EPA / NIEHS).
